# A selection: hits, their analogues and other compounds. The true share with any hit is near 0.93%.
# CDC25B CDK2 inh: human CDC25B-CDK2/CyclinA binding inhibition | AID 1259370 | 94,000 compounds, 0.72% hits | HTRF CDC25B-CDK2/CyclinA binding, anti-His/anti-Flag; active compounds read high | z-score (no concentration beside the values) | P30305+P24941; in the data active = z-score above about 3.2
# HIV TAR-Tat: HIV-1 TAR-Tat binding disruption; HIV-1 TAR RNA, Tat peptide displacement FRET; active compounds read high; z-score (no concentration beside the values); 100,000 compounds, 0.6% hits; AID 1259389; active = z-score of 3 or more in at least 2 runs
# Active calls of the source: *; x = no result shown.
SMILES,CDC25B CDK2 inh,HIV TAR-Tat
O=C(O)c1cc(-c2ccc(O)cc2)nc2ccc(Br)cc12,-1.15,x
O=C(NCc1ccc2c(c1)OCO2)c1csc2c1CCCCC2,-2.65,-0.52
Oc1cc(O)c2c(c1)O[C@H](c1ccc(O)c(O)c1)[C@@H](O)C2,-0.87,11.4
C=CCOc1ccc(C2CC(=O)Nc3c2c(C)nn3-c2nncc(-c3ccc(C)cc3)n2)cc1 (configuration not stated),-2.04,2.86
Cn1c(C(=O)NCc2ccccc2Br)cc2oc3ccccc3c21,10.1*,-0.04
O=C(OC1=CN(Cc2ccccc2)S(=O)(=O)c2ccccc21)c1ccccc1Br,-0.79,0.58
Cc1ccc(N2CSC3=C(C#N)C(c4cccc(F)c4)CC(=O)N3C2)cc1 (configuration not stated),4.71*,-1.16
CCOc1ccc(Oc2nc(C)nc3sc(C)c(C)c23)cc1,x,7.55*
COc1ccccc1C1Nc2ccc(C)cc2-c2cc(C)nn21 (configuration not stated),-1.59,0.39
N#Cc1c(-c2ccc(Cl)cc2)nc(SCC(=O)OC2CCCC2)[nH]c1=O,0.79,-2.23
Cc1ccc(N=C2CSc3nnc(-c4cccnc4)n3N2)cc1,0.11,-5.72
CC(C)CCN1CSC2=C(C#N)C(c3ccc(Cl)cc3)CC(=O)N2C1 (configuration not stated),0.66,0.8
COc1ccc(C(=O)Cn2c3ccccc3n3nc(-c4ccco4)nc23)cc1,-5.39,7.1*
COc1cccc(C2NC(=O)c3c(sc4c3CCN(C)C4)N2)c1OC (configuration not stated),-0.33,-1.8
Cc1sc2c(c1C)CSC(C(=O)NCCN1CCCC1)=C2,x,6.31*
Cc1cc(C)nc(SN=C2C=C(Cl)C(=O)C(Cl)=C2)n1,15.5*,x
O=C(Cn1c(=O)c2cccn2c2ccc(F)cc21)NCCCN1CCCC1=O,x,1.43
CCCCCc1c(C)nc(Nc2nc(C)c3cc(C)ccc3n2)[nH]c1=O,3.11,-1.3
CCOC(=O)c1c(C)oc2c1c(CN1CCCC(C(=O)OCC)C1)c(O)c1ccccc12 (configuration not stated),-0.68,x
CC(CC(=O)O)Cc1nnc2c(=O)n(-c3cccc(F)c3)ccn12 (configuration not stated),-1.93,1.16
COC(=O)c1ccc(N2CSC3=C(C#N)C(c4ccc(C)cc4)CC(=O)N3C2)cc1 (configuration not stated),15.6*,1.34
CN(C)c1ccc(CN(CC2CCCO2)C(=O)c2cc(-c3ccc(Cl)cc3)on2)cc1 (configuration not stated),-0.8,2.21
C(=C\c1nc2ccccc2n1CCOc1ccccc1)/c1ccco1,0.36,-6.2
O=C(O)c1cc(-c2cc(C(=O)O)c3ccccc3n2)nc2ccccc12,1.55,1.12
Cc1onc(-c2ccncc2)c1C(=O)O,x,0.81
SMILES,CDC25B CDK2 inh,HIV TAR-Tat
CCCC(NS(=O)(=O)c1cc2c(cc1Cl)NC(=O)CO2)c1cccs1 (configuration not stated),x,-0.84
CC1CCc2c(sc3ncnc(NCCN4CCOCC4)c23)C1 (configuration not stated),-0.7,x
Cc1cc(C)n(CCCO)c(=O)c1C#N,1.01,0.5
Cc1nc2nc(-c3ccccc3)cc(=O)n2[nH]1,-1.55,0.51
Cc1cc(OCc2nc(-c3ccccc3)no2)ccc1Cl,0.11,x
Cc1csc2nc(COc3ccc(NC(=O)c4ccco4)cc3)cc(=O)n12,1.26,-0.63
COc1ccc(-c2nc(Nc3cnc(SC)nc3)sc2C)cc1,-0.3,0.05
CCOC(=O)c1ccc(N2CSC3=C(C#N)C(c4ccc(C)cc4)CC(=O)N3C2)cc1 (configuration not stated),6.13*,-1.62
CCN1CCN(c2cc(NC3CCCCC3)c3c4c(onc24)-c2ccccc2C3=O)CC1,-0.46,4.31*
CC(Sc1nc2c(c(=O)[nH]1)CCCC2)C(=O)Nc1ccc(Br)cc1 (configuration not stated),-1.92,12.9*
COc1ccc(OC)c(C2CC(=O)N3CN(C4CCCCC4)CSC3=C2C#N)c1 (configuration not stated),5.35*,-0.96
O=S1(=O)C[C@H](NCCc2ccccc2F)[C@@H](S(=O)(=O)c2ccc(F)cc2)C1,-0.73,2.94
Cc1csc(NC(=O)CSc2nnc(-c3cc4ccccc4o3)n2-c2ccccc2)n1,x,1.31
COc1cc(C2CC(=O)N3CN(C4CCCCC4)CSC3=C2C#N)ccc1O (configuration not stated),3.78*,-0.98
CCC1CCCCN1CCCNC(=O)C1CCCN(S(=O)(=O)N2CCCCC2)C1 (configuration not stated),x,4.48*
CCc1ccc(C(=O)c2cnc3cc4c(cc3c2N2CCCC2)OCO4)cc1,-0.75,-0.89
O=C1CCCc2c1cc(-c1ccccc1)n2-c1ccc(O)cc1,-0.66,0.47
Cc1ccc(OCC(O)CN2CCN(Cc3ccc4c(c3)OCO4)CC2)cc1C (configuration not stated),-1.03,x
CCOC(=O)c1sc2nc(C)nc(Oc3ccc(OCC)cc3)c2c1C,x,-0.13
O=C(NC(=O)c1csc(-c2ccc(C(F)(F)F)cc2Cl)n1)Nc1ccc(F)cc1,-2.72,x
COc1cc(C2CC(=O)N3CN(c4ccc(Cl)cc4)CSC3=C2C#N)ccc1O (configuration not stated),4.18*,25.2*
O=C(O)CN(CC(=O)O)CC(=O)O,3.65*,x
COc1cc(C2CC(=O)N3CN(C)CSC3=C2C#N)ccc1OCc1ccccc1 (configuration not stated),4.08*,-1.26
CCCNC(=O)c1cc2oc3ccccc3c2n1C,-1.94,0.61
CCc1cc(-c2[nH]ncc2-c2ccc(OC)cc2)c(O)cc1O,-1.03,2.68
SMILES,CDC25B CDK2 inh,HIV TAR-Tat
CCN1CNC(=S)N(c2ccc(F)c(Cl)c2)C1,-1.09,x
Cc1ccc(S(=O)(=O)Nc2cccc3ncccc23)cc1,-1.51,x
COc1ccc(Br)cc1C1CC(=O)N2CN(Cc3ccco3)CSC2=C1C#N (configuration not stated),-0.21,-1.27
O=C(CSc1nc2ncccc2[nH]1)N1CCCC1,x,0.18
Cc1nn(CCCC(=O)N(C)Cc2ccccc2)c(=O)c2cc3occc3n12,-1.4,2.87
O=C(O)c1cc(O)c2c(c1)[C@@H]([C@H]1c3cc(C(=O)O)cc(O)c3C(=O)c3c(O[C@H]4O[C@H](CO)[C@@H](O)[C@H](O)[C@H]4O)cccc31)c1cccc(O[C@H]3O[C@H](CO)[C@@H](O)[C@H](O)[C@H]3O)c1C2=O,x,22*
O=S(=O)(c1ccccc1)N1CCN(Cc2ccccn2)CC1,-0.2,-1.27
CC(=O)Nc1ccc2c(c1)nc1n2CCN(C(C)C)C1,-0.16,-7.6
O=c1cc(CSc2nc3ccccc3[nH]2)nc2sc(-c3ccco3)nn12,-0.16,14.9*
N#CC1=C2SCN(c3ccc(F)cc3)CN2C(=O)CC1c1cccc(Br)c1 (configuration not stated),3.28*,-1.76
O=C1c2cccc3c(N4CCOCC4)ccc(c23)C(=O)N1c1cccc(O)c1,-0.44,-7.61
Cc1c(N)ccc2[nH]c(-c3ccc(N)cc3)nc12,-3.1,2.37
N#Cc1ccc(-c2cc(C(=O)O)c3c(ccc4ccccc43)n2)cc1,12.4*,x
COc1cc(C2CC(=O)N3CN(Cc4ccccc4)CSC3=C2C#N)ccc1O (configuration not stated),4.04*,-0.46
CCCc1nn2c(=O)cc(CSc3nc(-c4ccco4)nc4cc(=O)[nH]n34)nc2s1,x,0.67
CCC1CCCCN1Cc1ccc(CNC(=O)c2c(C)oc3ncnc(N4CCCCC4)c23)o1 (configuration not stated),x,0.54
O=C(CSc1nnc(-c2ccco2)c(-c2ccco2)n1)Nc1cnc2ccccc2c1,0.46,25.5*
CC1=NN(c2cccc(C(=O)O)c2)C(=O)C1,-1.06,0.21

# High-throughput results from PubChem BioAssay.
